PubChem BioAssay
Several values for one entry are separate records, joined by “and”; a condition that tells them apart may be missing. Identical values can stand only once. Records with an inconclusive call do not appear. Activity calls are given as the source filed them.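 How the source made its calls, unless noted: active means mean z-score across replicates of 1.96 or higher in either the MELAS or the Rieske mutant cell line; inactive means the rest.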

Columns and labels:
[1] = Wnt pathway potentiators raising nuclear beta-catenin – imaging, WNT3A-conditioned medium, mouse C2C12, NPC library, primary screen (AID 1117326; in the data active means nuclear beta-catenin stimulation mostly above about 4.2%, no sharp cut-off; inactive means mostly below about 10%; further: reference of the scale not given here); conditions: stronger effect = higher value
[2] = stimulators of insulin release from INS-1E, primary screen, cell-based, 5 mM glucose, NPC library (AID 1117329;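 active means compound raises insulin release from rat beta cells at 5 mM glucose, no numeric limit stated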; further: reference of the scale not given here); conditions: rat INS-1E insulin secretion, at 10 µM, stronger effect = higher value
[3] = growth inhibition of GSK3B-pretreated HCT116 cells – cell-based, CellTiter-Glo, 0.2 to 20 µM (AID 1117336;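 active means compounds lowering colon cancer cell viability after pretreatment blocking the GSK3B kinase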); conditions: HCT116 viability after GSK3B inhibitor, at 20 µM, stronger effect = higher value
[4] = inhibition of endothelial tube formation, primary screen, imaging, VEGF stimulated, CD31 staining, tube area, NPC library (AID 1117340;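 active means compound that reduces growth-factor-driven endothelial tube area in a mixed cell culture, no cutoff stated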); conditions: VEGF-stimulated ADSC/ECFC co-culture, at 10 µM, stronger effect = higher value
[5] = GLP1 release stimulators, primary, NCI-H716, NPC library (AID 1117341;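 active means compound raises GLP1 secretion from the human gut endocrine cells, with no numeric limit stated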; further: reference of the scale not given here); conditions: NCI-H716 cells, at 10 µM, stronger effect = higher value
[6] = HCT116 colon cancer cell growth inhibition, primary screen, CellTiter-Glo luminescence, NPC library (AID 1117342;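 active means compounds that lower survival of HCT116 colon cancer cells in the luminescence readout, no numeric limit stated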); conditions: at 20 µM (top of the series)
[7] = reduced SW480 viability measured with CellTiter-Glo, NPC library, primary (AID 1117343;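 active means compounds that lower viability of the colon cancer cells in the luminescence readout, with no numeric limit stated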); conditions: CellTiter-Glo luminescence; at 20 µM (top of the series) unless noted
[8] = NPC library primary testing for decreased DLD-1 cell viability via CellTiter-Glo (AID 1117346;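 active means compounds that lower survival of DLD-1 colon cancer cells in the luminescence readout, no cutoff given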); conditions: DLD-1 viability, CellTiter-Glo luminescence; at 20 µM (top of the series)
[9] = viability loss in pontine glioma line – cell-based, SU-DIPG-IV, MIPE4.0, CellTiter-Glo, qHTS, dose response (AID 1347063; cut-off not given, nearly all actives have AC50 up to about 30 µM;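 further: compound exposure lasted 48 hours before the viability readout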); conditions: CellTiter-Glo ATP luminescence
[10] = viability loss with induced miR-34 in A549 – imaging, A549 dox-inducible miR-34, nuclei and caspase counts, primary screen (AID 1347080;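 active means compounds whose cell count with miR-34 switched on is under 0.7 times the count with it off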); conditions: A549 miR-34 inducible, Hoechst nuclei count, 48 h
[11] = MELAS cybrid and Rieske KO viability enhancers – cell-based, MELAS cybrids, Rieske KO mouse fibroblasts, CellTiter-Glo, primary screen (AID 1508586); conditions: low glucose;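 further: z relative to plate mean and SD of compound and empty wells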
[12] = galactose survival enhancers in mitochondrial complex I cybrids – cell-based, galactose medium, ATP luminescence, primary screen (AID 1645843;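 active means z-score of at least 1.8 in each of two replicates, scored against plate mean and spread of sample wells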;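 further: positive z means more ATP and so rescue of galactose-driven cybrid death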); conditions: complex I mutant cybrid cells, 72 h, stronger effect = higher value
[13] = viability loss in pontine glioma line – cell-based, JHH-DIPG-1, MIPE4.0, CellTiter-Glo, qHTS, dose response (AID 1347062; cut-off not given, nearly all actives have AC50 up to about 27 µM;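 further: cells exposed to compound for two days before readout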); conditions: JHH-DIPG-1 viability, CellTiter-Glo ATP luminescence
[14] = P. berghei load reduction in hepatocytes – cell-based, HepG2, luciferase luminescence, HepG2 viability, primary screen (AID 624349; in the data active means parasite load remaining mostly below about 12%, no sharp cut-off; inactive means mostly above about 10%;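 further: 100% = mean of DMSO negative control wells on the same plate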); conditions: P. berghei liver stage in HepG2, luciferase luminescence, concentration not given here; parasite load remaining: stronger effect = lower value; viability: measured here: HepG2 viability without parasites
[15] = stronger effect = lower value, cell number ratio, induced over uninduced
[16] = measured here: relative caspase fold change +Dox/-Dox
[17] = measured here: total cells with miR-34 induction, stronger effect = lower value
[18] = measured here: total cells without miR-34 induction
[19] = MELAS cybrid survival, CellTiter-Glo 48 h, stronger effect = higher value
[20] = Rieske KO mouse fibroblast survival, CellTiter-Glo 72 h

SMILES | nuclear beta-catenin stimulation ([1]; at 10 µM) | nuclear beta-catenin stimulation ([1]; stimulation, at 2 µM) [%] | insulin secretion stimulation [2] | viability decrease [3] | tube area decrease [4] | GLP1 secretion stimulation [5] | inhibition of viability [6] | viability decrease (inhibition) [7] | viability decrease (inhibition) [8] | AC50 [9] | fold change [10, 15] | fold change [10, 16] | cell count [10, 17] | cell count [10, 18] | z-score [11, 19] | z-score [11, 20] | z-score [12] | AC50 [13] | parasite load remaining [14] | viability [14] [%]
CC(C)(C)C(=O)OCOP(=O)(COCCn1cnc2c(N)ncnc21)OCOC(=O)C(C)(C)C | 79.6% (active) | 72.7 | 3.5% (inactive) | 95.4% (active) | 100% (active) | 2.8% (inactive) | 73.3% (active) | 95.4% (active) | 78.5% (active) | 7.43 µM (active) | 0.906 (inactive) and 0.857 (inactive) | 0.703 and 1.46 | 5980 and 5100 | 6600 and 5960 | -0.539 (inactive) and -0.165 (inactive) | 0.795 and 0.351 | -0.625 (inactive) | – | – | –
Cc1c(C(=O)NN2CCCCC2)nn(-c2ccc(Cl)cc2Cl)c1-c1ccc(Cl)cc1 | -0.4% (inactive) | -0.1 | 3% (inactive) | 109% (active) | 110% (active) | 1.2% (inactive) | 108% (active) | 130% (active) | 101% (active) | 16.6 µM (active) | 0.783 (inactive) and 0.989 (inactive) | 0.923 and 2.07 | 4800 and 7920 | 6120 and 8010 | -1.37 (inactive) and -3.1 (inactive) | 0.317 and -0.818 | -2.65 (inactive) | 16.6 µM (active) | – | –
CCCCCCCCOc1ccccc1C(=O)Nc1ccc(C(=O)OCC[N+](C)(CC)CC)cc1 | 4.2% (inactive) | 0.1 | 15.7% (inactive) | 99.7% (active) | 101% (active) | -3.3% (inactive) | 98.4% (active) | 88.6% (active) | 99% (active) | 18.7 µM (active) | 0.913 (inactive) | 0.694 | 7980 | 8740 | -0.155 (inactive) | -0.0436 | – | 23.5 µM (active) | – | –
Cc1ccc(-c2ncc(Cl)cc2-c2ccc(S(C)(=O)=O)cc2)cn1 | 10.8% (inactive) | 8.4 | 2.3% (inactive) | 27.3% (inactive) | -22.7% (inactive) | 0.5% (inactive) | -14.5% (active) | 5.7% (inactive) | 12.4% (inactive) | – | 0.833 (inactive) | 0.95 | 8800 | 10600 | -0.283 (inactive) and 0.00989 (inactive) | 0.187 and -0.33 | 1.08 (inactive) | – | 30% (inactive) | 120
O=C(O)c1c(Cl)c(Cl)c(Cl)c(Cl)c1-c1c2cc(I)c(=O)c(I)c-2oc2c(I)c(O)c(I)cc12 | -2.4% (inactive) | -0.6 | -1.2% (inactive) | 96.7% (active) | 23.9% (inactive) | -4.3% (inactive) | 91.6% (active) | 90.7% (active) | 73.4% (active) | – | – | – | – | – | – | – | – | – | – | –
